Assay results reported in PubChem BioAssay (NCI).
Compounds without any hit were thinned out: in the full panel of roughly 79,000, 15% have a hit. Calls of active or inactive are those of the source. No stated cut-off is given here; in the data, active means growth inhibition above about 70%; inactive means the rest.

How the values were obtained:
[1] = NCI Yeast Anticancer Drug Screen. Data for the rad50 strain (AID 155);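 further: 0% = growth of vehicle-only cultures of the same strain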; details: S. cerevisiae rad50 strain growth inhibition; at 50.0 µM; hits give high values
Procedure, shortened: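 Vehicle-treated cultures provide the reference for the growth inhibition reported for compound-exposed, repair-deficient yeast.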

[2] = NCI Yeast Anticancer Drug Screen. Data for the mec2-1 strain (AID 157); details: S. cerevisiae mec2-1 strain, at 50.0 µM, hits give high values
Procedure, shortened: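 Readout is yeast growth inhibition, normalised to vehicle-treated controls, in the mec2-1 strain exposed to compound.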

[3] = NCI Yeast Anticancer Drug Screen. Data for the sgs1 mgt1 strain (AID 161);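 further: 0% = growth of cultures given vehicle only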; details: S. cerevisiae sgs1 mgt1 strain, at 50.0 µM, hits give high values
Procedure, shortened: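 Compounds are added to genetically altered yeast, and growth is compared with cultures given vehicle alone to give percent inhibition.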

[4] = NCI Yeast Anticancer Drug Screen. Data for the cln2 rad14 strain (AID 165);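 further: 0% = growth equal to vehicle treated cultures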; details: S. cerevisiae cln2 rad14 strain, at 50.0 µM, hits give high values
Procedure, shortened: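 Relative to vehicle controls, growth inhibition of compound-treated cln2 rad14 yeast was recorded.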

[5] = NCI Yeast Anticancer Drug Screen. Data for the bub3 strain (AID 167); details: S. cerevisiae bub3 mutant strain, at 50.0 µM, hits give high values
Procedure, shortened: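 Mutant yeast screening strain plus compound; vehicle-treated cultures serve as the 0% inhibition reference.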

[6] = NCI Yeast Anticancer Drug Screen. Data for the mlh1 rad18 strain (AID 175); details: S. cerevisiae mlh1 rad18 strain growth inhibition; at 50.0 µM; hits give high values
Procedure, shortened: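 Test agents were incubated with a yeast strain of defined genotype (DNA damage repair defect). Inhibition of growth was derived by comparison with vehicle-exposed cultures.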

Measured: growth inhibition

N#CC12CCC(CC1)CC2Cl (stereo not given)
inactive: [1] -15.7% | [2] 8.45% | [3] 0.95% | [4] 4.4% | [5] 1.5% | [6] -12.7%

CC(=O)OC1C/C(C)=C/CCC(C)/C=C/C2(C)CCC(C(C)(C)O)C12 (stereo not given)
inactive: [1] 1.7% | [2] -10.3% | [3] 11.9% | [4] 2.5% | [5] 14.1% | [6] 17.6%

O=C(CC(c1ccccc1)C(Sc1ccccc1)(Sc1ccccc1)Sc1ccccc1)c1ccccc1 (stereo not given)
inactive: [1] 13.2% | [2] 15.3% | [3] 13.4% | [4] 3% | [5] -1.35% | [6] 7.25%

Nc1ncc([N+](=O)[O-])c(=O)[nH]1
inactive: [1] -29.9% | [2] -14.2% | [3] -1.35% | [4] -4.25% | [5] 0.55% | [6] 26.9%

COc1cccc(NC(=O)CC(=O)N2N=C(C)C(N=Nc3ccc(S(=O)(=O)c4ccc(N=NC5C(=O)N(C(=O)CC(=O)Nc6cccc(OC)c6)N=C5C)cc4)cc3)C2=O)c1 (stereo not given)
inactive: [1] 27.4% | [2] 15.8% | [3] 8.9% | [4] -16.4% | [5] -2% | [6] 29.1%

CCCCn1cc(C(=O)O)c(=O)c2c3sccc3ccc21
inactive: [1] -24.1% | [2] -35.8% | [3] -8.95% | [4] -5.15% | [5] -9.5% | [6] -26.1%

CCCc1ccccc1NC(=O)NCCCl
inactive: [1] -1.75% | [2] -2.5% | [3] -0.5% | [4] -30.6% | [5] -12.9% | [6] 5.6%

N#CC12CC3(CCC1CCC1(C2)OCCO1)OCCO3 (stereo not given)
inactive: [1] -13.8% | [2] 2.65% | [3] -3.9% | [4] -6.65% | [5] 4.3% | [6] -1%

C[N+](C)(C)c1ncncn1
inactive: [1] 2.05% | [2] 1.5% | [3] -10.8% | [4] -21% | [5] -25.3% | [6] -0.1%

CCCCCCCCCCCCCCCOc1cc(OC)ccc1-c1nnc(SC)s1
inactive: [1] -15.2% | [2] -15.6% | [3] -24.1% | [4] -3.05% | [5] -11.5% | [6] -5.7%

O=C(O)c1cc(-c2ccccc2Cl)nc2cc3ccccc3cc12
inactive: [1] -14.4% | [2] -19.7% | [3] 4.45% | [4] 14.1% | [5] -6.05% | [6] 0.8%

O=c1[nH]c2cc(Cl)ccc2nc1/C=C(\O)c1ccc([N+](=O)[O-])cc1
inactive: [1] 25.6% | [2] 21.8% | [3] 37.4% | [4] 7.85% | [5] 6.55% | [6] 54%

CC(=O)Nc1cc(C)cc(Br)c1
inactive: [1] -6.85% | [2] -4.1% | [3] -10.1% | [4] 9.05% | [5] 1.5% | [6] -9.55%

CC(=O)OC1CC23CCC(=O)C2(CC3)C1 (stereo not given)
inactive: [1] 19.9% | [2] -5.8% | [3] 1.85% | [4] -30.1% | [5] 8.3% | [6] -11%

O=[N+]([O-])c1ccc2nc(Cl)n[n+]([O-])c2c1
active: [1] 88.7% | [2] 93% | [3] 91.5% | [4] 89.3% | [5] 91.1% | [6] 91.8%

Cc1cc(C)c(NS(=O)(=O)c2ccc(Cl)cc2)cc1C
active: [1] 94.5% | [2] 85.8% | [3] 92.2% | [5] 87.6% | [6] 90.5%
inactive: [4] 70%

COc1ccc(COC(=O)Nc2cccc(Cl)c2)cc1OC
inactive: [1] -11.5% | [2] 30% | [3] 20.1% | [4] -24.2% | [5] 30.8% | [6] 35.8%

CCOC(=O)C(=CN1C/C(=C/C(C)=C/c2ccccc2)SC1=S)C(=O)OCC
inactive: [1] -12.1% | [2] 28.9% | [3] 11.7% | [4] -20.9% | [5] 17.9% | [6] 4.85%

CCN(CC)CCCNc1c2c(nc3c(OC)cccc13)CCCC2
inactive: [1] -38.4% | [2] 10.7% | [3] -6.7% | [4] -41.6% | [5] 5.95% | [6] -2.45%

CC(=O)NNC(=O)c1ccccc1CO
inactive: [1] -18.8% | [2] -15% | [3] -4.55% | [4] 10.4% | [5] -2% | [6] 20.9%

CN1CCN(C2CCCc3ccccc3C2=O)CC1 (stereo not given)
inactive: [1] 21.9% | [2] -10.6% | [3] 4.75% | [4] -36% | [5] -15.5% | [6] 13.4%

COC1=CC(=C(\C#N)c2ccccc2)/C=CC/1=N/O
inactive: [1] 40.2% | [2] 39% | [3] 46.6% | [4] -2% | [5] 64.5% | [6] 46.8%

COC(=O)CCS(=O)(=O)Cc1ccccc1
inactive: [1] 0.95% | [2] -1.3% | [3] -6.95% | [4] -7.9% | [5] -1.65% | [6] -0.5%

CCC[n+]1cccc(C#N)c1
inactive: [1] 6.15% | [2] 5.4% | [3] -7.35% | [4] -24.9% | [5] -4.2% | [6] 22.2%

Nc1nc(SCCc2ccccc2)c2[nH]cnc2n1
inactive: [1] -2.35% | [2] -4.35% | [3] -42.6% | [4] -16.6% | [5] -20.4% | [6] 7%

Nc1ccc(N=Nc2c(S(=O)(=O)O)cc3cc(S(=O)(=O)O)cc(O)c3c2O)cc1
inactive: [1] -30.8% | [2] -16.4% | [3] -29.5% | [4] -23.9% | [5] 6.55% | [6] 10.8%

COc1cc(N=Nc2ccc(N)nc2N)c(OC)cc1N=Nc1ccc([N+](=O)[O-])cc1
inactive: [1] 12.6% | [2] 23% | [3] 1.8% | [4] 21.6% | [5] 9.4% | [6] 27.1%

CCCCNC(=O)c1ccc([N+](=O)[O-])cc1
inactive: [1] 29.3% | [2] 12% | [3] 13.4% | [4] 17.6% | [5] -16.8% | [6] -9.05%

C=CCc1ccc(OC(=O)Nc2ccccc2)c(OC)c1
inactive: [1] 55.9% | [2] 25.2% | [3] 31.4% | [4] 13.9% | [5] 33.5% | [6] 23.4%

CSC(=N/N=C(\C)c1ccccn1)SC
inactive: [1] 0.45% | [2] 6% | [3] 5.3% | [4] -46.2% | [5] -11.7% | [6] 5.85%

Cc1cc(O)c(C(c2cccnc2)c2c(O)cc(C)[nH]c2=O)c(=O)[nH]1
inactive: [1] 1.95% | [2] -14.8% | [3] -40.1% | [4] 11.8% | [5] -30.2% | [6] 30.1%

CCCCCCO/N=C\c1c2c(O)c3c(O)c(C)c4c(c3c1O)C(=O)C(C)(O/C=C\C(OC)C(C)C(OC(C)=O)C(C)C(O)C(C)C(O)C(C)/C=C\C=C(\C)C(=O)N2)O4 (stereo not given)
inactive: [1] 25.2% | [2] 63.4% | [3] 36.6% | [4] 54% | [5] 26.2% | [6] 53.9%

CN(CCO)c1nc(N)cc(=O)[nH]1
inactive: [1] -17.7% | [2] 12.5% | [3] -10.9% | [4] 4.5% | [5] -10.9% | [6] -8.45%

Clc1nc(Sc2ccc(Br)cc2)c(Cl)c(Sc2ccc(Br)cc2)n1
inactive: [1] -18.9% | [2] -2.3% | [3] 8.05% | [4] -0.8% | [5] 1.5% | [6] -17.6%

C=C(C)Cn1cnc2c1c(=O)n(C)c(=O)n2C
inactive: [1] -0.15% | [2] -9.6% | [3] -14.4% | [4] -37.6% | [5] -14.1% | [6] -5.6%

COc1cc(C(=O)O)c([N+](=O)[O-])c(OC)c1OC
inactive: [1] -12.3% | [2] -6.35% | [3] -18.1% | [4] -11.2% | [5] -29.9% | [6] -7.5%

CC(C)/C=N\N1C(N)=C(C#N)C(C#N)(C#N)C1C(C)C (stereo not given)
inactive: [1] -0.65% | [2] 10.5% | [3] -35.3% | [4] -19.4% | [5] -12.2% | [6] -41.3%

C[C@]12C=CC(=O)C=C1[C@@H](F)C[C@H]1[C@@H]3CC[C@](O)(C(=O)CO)[C@@]3(C)C[C@H](O)[C@@]12F
inactive: [1] -11.9% | [2] -26.4% | [3] 4.8% | [4] 66.8% | [5] 2.85% | [6] -9.9%

NC(=O)CCN(CCC(N)=O)CCC(N)=O
inactive: [1] -9.25% | [2] 7.1% | [3] -3.3% | [4] -24.9% | [5] -4.15% | [6] -12.9%

Brc1ccc2oc3ccccc3c2c1
inactive: [1] 24.4% | [2] -2.45% | [3] 18.4% | [4] -5.5% | [5] 6.75% | [6] 24.8%
